# Laboratory results taken from the supplement of paper PMC4894684.
# Where a name gives a salt, the structure may show the parent alone. ± gives the standard deviation of the averaged measurements. About 15 (2%) of roughly 1,000 compounds showed an effect of 50% or more. The list comes from a sample in which strong results are over-represented; it also holds similar structures and randomly drawn compounds.
# Tested on: HFF
# Experiment: uninfected host cell viability relative to vehicle control; higher = less host cell toxicity
# Details: 5 µM; 72 h; oxygen 21 %
row,SMILES,uninfected host cell viability
1,CCc1ccc(OCc2ccccc2C(=O)Nc2ccc3nc(C)cc(N)c3c2)cc1,15 ± 0.61%
2,O=C(NCCCCN1CCN(c2cccc(Cl)c2Cl)CC1)c1ccc2c(c1)Cc1ccccc1-2,88.9 ± 4%
3,Clc1ccccc1CNCC1CCC(CNCc2ccccc2Cl)CC1 (stereo not drawn),83.3 ± 1.1%
4,COc1cc(C[C@H]2C(=O)OC[C@@H]2Cc2ccc(OC)c(OC)c2)ccc1O [Arctigenin],90 ± 1.6%
5,CC#CCOC(=O)C1=CCCN(C)C1 [Arecaidine but-2-ynyl ester tosylate],88 ± 1.3%
6,CCCCCCCCCCCC1=C(O)C(=O)C=C(O)C1=O [Embelin],83.69 ± 0.49%
7,OC1CCC(Nc2nc(-c3ccccc3)nc3[nH]ccc23)CC1 (stereo not drawn),85.37 ± 0.31%
8,Nc1ccc(-c2cccc3c(=O)cc(N4CCOCC4)oc23)cc1,77 ± 0.83%
9,COc1ccc(OC)c2c(=S)c3ccccc3[nH]c12,76.9 ± 3.1%
10,O=C1c2ccccc2C(Cc2ccnc(F)c2)(Cc2ccnc(F)c2)c2ccccc21,90.8 ± 1.9%
11,CN(N=O)C(=O)N[C@@H](C=O)[C@@H](O)[C@H](O)[C@H](O)CO [Streptozocin],86.9 ± 5.4%
12,"Nc1nc2c(nc(Br)n2[C@@H]2O[C@@H]3COP(=O)(O)O[C@H]3[C@H]2O)c(=O)[nH]1 [8-Bromo-cGMP, sodium salt]",89.8 ± 1.7%
13,CC[N+](C)(CC)CC(=O)Nc1c(C)cccc1C [N-Methyllidocaine iodide],87.9 ± 3.1%
14,COC(=O)/C=C/c1cccc(N(Cc2ccc(-c3ccc(N(C)C)cc3)cc2)C(=O)C2CCCCC2)c1 [Fexaramine],96 ± 2.3%
15,CC(C)c1ccc(C(=O)c2cccs2)c(SCCCCCCCCN(C)C)n1,74.54 ± 0.56%
16,CC(/C=C/c1cccc(Oc2ccc(F)cc2)c1)N(O)C(N)=O (stereo not drawn),82.8 ± 3.7%
17,CCOC(=O)c1ccc(OC(=O)CCCCCNC(=N)N)cc1 [Gabexate mesylate],89.8 ± 11%

row,SMILES,uninfected host cell viability
1,CCCCC[C@H](O)/C=C/[C@H]1[C@H](O)CC(=O)[C@@H]1C/C=C\CCCC(=O)O [Prostaglandin E2],95.2 ± 2.4%
2,CN(CCCN1c2ccccc2CCc2ccccc21)CC(=O)c1ccc(Cl)cc1 [Lofepramine],89.6 ± 1.2%
3,"C1CCC2(CC1)CCNCC2 [4,4-Pentamethylenepiperidine hydrochloride]",84.79 ± 0.68%
4,COCC(=O)O[C@]1(CCN(C)CCCc2nc3ccccc3[nH]2)CCc2cc(F)ccc2[C@@H]1C(C)C [Mibefradil dihydrochloride],79.7 ± 4.6%
5,Cc1ccccc1C(=O)c1ccc(Nc2ccc(Br)cc2N)cc1Cl,84 ± 2.2%
6,COC(=O)C1=C(C)NC(C)=C(C(=O)NCCCN2CCC(c3ccccc3)(c3ccccc3)CC2)C1c1ccc([N+](=O)[O-])cc1 (stereo not drawn),81.9 ± 1.8%
7,Cc1oncc1C(=O)Nc1ccc(C(F)(F)F)cc1 [Leflunomide],93.41 ± 0.27%
8,Cn1cc(C2=C(c3ccc(Cl)cc3Cl)C(=O)NC2=O)c2ccccc21,72.6 ± 4.2%
9,CC(=Cc1ccc(C(=O)O)cc1)c1ccc2c(c1)C(C)(C)CCC2(C)C,80.4 ± 2.1%
10,CC(C)NCC(O)c1ccc2ccccc2c1 (stereo not drawn) [Pronethalol hydrochloride],85.9 ± 2.6%
11,N[C@@H](CC(=O)Nc1ccc(Oc2cc(F)c(F)cc2Br)cc1)C(=O)O,95 ± 0.96%
12,CCS(=O)(=O)N1CCC[C@@H]2CN3CCc4cc(OC)ccc4[C@@H]3C[C@@H]21,85.4 ± 2.9%
13,c1ccc(N2CCN(CCCOc3ccc4c(c3)OCO4)CC2)cc1 [BP 554 maleate],90.9 ± 6.9%
14,O=C(Nc1cc(C(F)(F)F)cc(C(F)(F)F)c1)c1cc(Cl)ccc1O,46.8 ± 2.5%
15,COc1ccc(NC(=O)c2ccc(-c3ccc(-c4noc(C)n4)cc3C)cc2)cc1OCCN(C)C,36.9 ± 27%
16,CC(=O)N(OCc1ccccc1)[C@H]1c2cc(C#N)ccc2OC(C)(C)[C@H]1O,98.6 ± 2.8%
